For 3 compounds, growth results are on record in PubChem BioAssay (NCI).

What all share (assay): NCI-60 one-dose screen, 48 h (100 = growth as untreated, 0 = no growth, -100 = all killed)
For assay [1], the system named is NCI-H226 lung. The conditions noted are these: 10 µM unless noted.
Assay [2] concerns NCI-H460 lung. Conditions: 10 µM unless noted.
Assay [3] relates to 786-0 renal. The conditions noted are these: 10 µM unless noted.
For assay [4], the system named is MDA-MB-231 breast. Conditions: 10 µM unless noted.
Assay [5] deals with SF-268 CNS. Conditions: 10 µM unless noted.
Assay [6] has as its system SF-539 CNS. The conditions noted are these: 10 µM unless noted.
Assay [7] concerns M14 melanoma. The conditions noted are these: 10 µM unless noted.
The subject of assay [8] is HCT-15 colon. Conditions: 10 µM.
Assay [9] concerns UACC-62 melanoma. Conditions: 10 µM unless noted.
Assay [10] has as its system UO-31 renal. The conditions noted are these: 10 µM unless noted.
Assay [11] concerns TK-10 renal. The conditions noted are these: 10 µM unless noted.
The test system of assay [12] is ACHN renal. The conditions noted are these: 10 µM unless noted.
Assay [13] has as its system HL-60(TB) leukemia. The conditions noted are these: 10 µM unless noted.
Assay [14] deals with NCI/ADR-RES ovarian. The conditions noted are these: 10 µM unless noted.
The subject of assay [15] is T-47D breast. Conditions: 10 µM unless noted.
In assay [16] the test system is MDA-MB-435 melanoma. The conditions noted are these: 10 µM unless noted.
Assay [17] deals with SW-620 colon. Conditions: 10 µM unless noted.
The subject of assay [18] is MCF7 breast. Conditions: 10 µM unless noted.
The subject of assay [19] is HCT-116 colon. The conditions noted are these: 10 µM unless noted.
For assay [20], the system named is KM12 colon. Conditions: 10 µM unless noted.

This is part of a sample that, as a whole, favours compounds with a hit. Of some 83,000 tested, about 20% had one in any assay.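 Cells were grown in 96-well plates and exposed to the test compound at a single concentration for 48 hours; results are reported as percent growth, with values below 10 considered active.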 Active and inactive are the calls of the source.

As to `C=CCN1C(=O)C(CC)(CCC(C)C)C(=O)NC1=S` (stereo not given), the growth was 104% (inactive) in assay [1]; 105% (inactive) in assay [2]; 97.7% (inactive) in [3]; 108% (inactive) in [4]; 109% (inactive) in [5]; 111% (inactive) in assay [6]. Further, the growth was 107% (inactive) in assay [7]; 105% (inactive) in assay [8]; 92.2% (inactive) in assay [9]; 86.4% (inactive) in assay [10]; 115% (inactive) in [11]; 110% (inactive) in assay [12]. In addition, the growth in [13] was 101% (inactive); in assay [14] it was 106% (inactive); in assay [15] it was 113% (inactive); in [16], 101% (inactive); in assay [17], 104% (inactive); in assay [18] it was 107% (inactive). Besides, the figures for the growth in [19] and in assay [20] were 105% (inactive) and 108% (inactive), respectively.
Turning to `NC(=O)OCC(CO)(c1ccccc1)c1ccccc1`, the growth in [1] was 96.2% (inactive); in assay [2], 107% (inactive); in assay [3], 96.7% (inactive); in assay [4], 114% (inactive); in [5], 101% (inactive); in assay [6], 96.8% (inactive). Besides, the growth in assay [7] was 99.5% (inactive); in assay [8], 98.8% (inactive); in assay [9] it was 115% (inactive); in assay [10], 80.1% (inactive); in assay [11], 97.7% (inactive); in assay [12], 98.1% (inactive). Also, the growth in [13] is 114% (inactive); in assay [14], 108% (inactive); in assay [15], 97.3% (inactive); in assay [16], 101% (inactive); in assay [17] it was 107% (inactive); in [18], 99.3% (inactive). In addition, the values for the growth in assay [19] and in assay [20] were 92.1% (inactive) and 96.6% (inactive), respectively.
With `CC1(C)N=C(N)N=C(N)N1c1ccc(CCCCc2ccc(S(=O)(=O)F)cc2)c(Cl)c1`, the growth was 31.8% (inactive) in assay [1]; 10.7% (inactive) in assay [2]; 22.1% (inactive) in assay [3]; 34.3% (inactive) in assay [4]; 25.6% (inactive) in assay [5]; 22.9% (inactive) in assay [6]. The growth in [7] is 24.3% (inactive); in [8], 29.5% (inactive); in assay [9], 18.3% (inactive); in [10], 59.9% (inactive); in assay [11], 23% (inactive); in assay [12] it was 22.1% (inactive). For the same compound, the growth in assay [13] is 19.2% (inactive); in assay [14] it was 103% (inactive); in assay [15] it was -0.711% (active); in [16], 15.7% (inactive); in [17] it was 17.2% (inactive); in assay [18] it was -0.0775% (active). The figures for the growth in [19] and in assay [20] were 12.8% (inactive) and 22.4% (inactive), respectively.
